Nrf2 inh – Nrf2 qHTS screen for inhibitors; hit rate 2.1% among 360,000; Potency, µM (titrated, usually from 46 µM), without a hit: at the highest dose activity change, negative = inhibition, usual class: inhibitors; AID 504444, 2011; A549 ARE-Fluc reporter, luciferase luminescence, 18-24 h; also: % is scaled to controls: 0 for no effect and ±100 for the full control effect; nearly all actives have a fitted effect of over 60% in size
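A549 ARE_Fluc cells, 5000/well, 5% FBS OPTI-MEM; compounds in dose-response, 18-24 h at 37 °C/5% CO2; CellTiter-Fluor viability read (Ex 405/Em 525), then BugLite luciferase luminescence = Nrf2 activity.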
A549 tox – Nrf2 qHTS screen for inhibitors: counterscreen for cytotoxicity; hit rate 0.16% among 390,000; Potency, µM (highest dose often 46 µM), without a hit: top-dose activity change, negative = cytotoxicity, hits mostly inhibitors; A549 ARE-Fluc cells, CellTiter-Fluor viability, 18-24 h; also: % is scaled to controls: 0 for no effect and ±100 for the full control effect
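Cytotoxicity counterscreen: CellTiter-Fluor fluorescence was measured in A549 ARE_Fluc cells after 18-24 h of compound exposure in a concentration series. The subsequent BugLite luminescent read reports ARE-luciferase activity.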
Nrf2 activator – qHTS of Nrf2 Activators. AREc32 ARE-luciferase reporter (MCF7-derived line), luminescence, 24 h. Potency, µM (titrated, usually from 46.1 µM), without a hit: at the top dose activation, hits mostly activators. hit rate 0.31% among 410,000. AID 624171, 2012; also: % of control where 0% means no effect; nearly all actives have a fitted effect of over 65% in size
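Luciferase luminescence (Steady-Glo, 30 min at room temperature) served as the read-out of ARE activation in AREc32 cells treated with compounds for 24 hr at 37 deg C.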
Pin1 inh – qHTS Assay to Find Inhibitors of Pin1; Peptidyl-prolyl cis-trans isomerase NIMA-interacting 1 (Homo sapiens), Q13526; Pin1 FP peptide displacement, HiFluor488, 10 min; Potency, µM (doses to about 115 µM), without a hit: at the highest dose activity, negative = inhibition, hits mostly inhibitors; hit rate 0.009% among 390,000; active = well fitted inhibition curve with a large enough effect in the polarisation, with a control signal flat, not every such curve was filed as active; inconclusive = small, poorly fitted or top-dose-only effect, or effect the other way, or a change in a side signal; inactive = no such curve, though single readings can be large or run the other way; the % refers to the polarisation; also: % is scaled to controls: 0 for no effect and ±100 for the full control effect
Target sequence (Q13526 whole entry, looked up): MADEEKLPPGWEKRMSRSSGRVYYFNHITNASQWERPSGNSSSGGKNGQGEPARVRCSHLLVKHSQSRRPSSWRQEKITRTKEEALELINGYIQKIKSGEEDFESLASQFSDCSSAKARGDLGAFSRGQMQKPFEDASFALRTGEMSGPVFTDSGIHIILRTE
* marks the source's active call; other numbers are inactive results; ? = inconclusive; / = no result shown; [ ] = remark or other dose. Sampled rows, rich in hits. Any-hit rate of the full collection: about 2.2%. Unless noted, calls follow the shape of the dose curve; as a rule, active = well fitted curve in the direction sought with a large enough effect; inconclusive = small, poorly fitted or top-dose-only effect, or another doubt; inactive = no such curve, though single readings can be large; an effect the other way counts as inactive or inconclusive. Potency is read from the fitted curve at half-maximal effect.

SMILES	Nrf2 inh	A549 tox	Nrf2 activator	Pin1 inh
CCN1/C(=C/C(C)=C/c2sc3ccccc3[n+]2CC)Sc2ccccc21	8.2µM*	20.6µM*	-2.4%	148.5%
CNc1nc2c(c(=O)n(C)c(=O)n2C)n1Cc1ccccc1	7.31µM*	-15.5%	0.7%	2.4%
CCOC(=O)C1=C(CSc2nc3ccccc3s2)NC(=O)NC1c1cc(C)ccc1C (stereo not drawn)	?	-6.3%	5.0%	13.2%
COc1ccc(C2Nc3ccccc3C(=O)N2Cc2ccco2)cc1 (stereo not drawn)	-7.7%	-5.8%	/	-4.8%
Cc1ccc(NS(=O)(=O)c2ccc3c(c2)CCC(=O)N3)cc1Cl	-3.1%	17.1%	/	-1.6%
Cc1cc(NC(=O)c2noc3c2CCCC3)nn1Cc1ccc(Cl)cc1	23.1µM*	-12.2%	3.5%	2.0%
CNS(=O)(=O)c1cn(CC(=O)N2CCN(c3ccc(C(C)=O)cc3)CC2)cc1S(=O)(=O)NC	0.8%	9.5%	-0.1%	0.2%
Clc1nc(NCc2cccs2)c2[nH]cnc2n1	23.1µM*	-2.1%	/	0.1%
Cc1ccc(C)c(NC(=O)CN(C)C(=O)c2cccc(S(=O)(=O)N3CCN(Cc4ccccc4)CC3)c2)c1	11.6µM*	-9.0%	2.4%	1.9%
COc1ccccc1C1C=C(c2ccc(Cl)cc2)Nc2nc(-c3ccc(Cl)cc3)nn21 (stereo not drawn)	?	-0.5%	-0.1%	1.0%
CCC(=O)OC1(C(C)=O)CCC2C3CCC4=CC(=O)CCC4(C)C3CCC21C (stereo not drawn)	1.16µM*	5.6%	5.7%	3.4%
O=C(Nc1ccc([N+](=O)[O-])cc1)Nc1ccc(OC(F)F)c(Cl)c1	20.6µM*	?	-0.8%	-5.1%
O=C(CNc1cccc2ccccc12)N/N=C/C=C/c1ccco1	13.2%	13.3%	?	?
CCOc1cc(NC(=O)CCl)c(OCC)cc1NC(=O)CCl	?	1.7%	7.08µM*	-3.7%
CC(=O)OCC(=O)[C@@]1(O)CC[C@H]2[C@@H]3CCC4=CC(=O)CC[C@]4(C)[C@H]3C(=O)C[C@@]21C	-6.0%	-0.7%	0.3%	9.0%
COc1cc(NC(=O)CCCSc2nc(-c3ccco3)cc(C(F)(F)F)n2)cc(OC)c1OC	?	-28.6%	5.3%	-3.0%
COC(=O)Cn1c(=O)c2cccn2c2ccc(F)cc21	13.5%	-2.6%	-0.3%	3.1%
COc1cccc(/C(C)=N/NC(=O)c2cc(-c3cccnc3)nc3ccccc23)c1	20.6µM*	-6.1%	3.7%	8.5%
CCOC(=O)c1ccc(NC(=O)Cn2nc(SC)c(S(=O)(=O)c3ccc(Cl)cc3)c2N)cc1	?	-9.6%	-2.5%	15.6%
COc1ccc(-c2cc(C(=O)Nc3cc(C)n(Cc4ccc(Cl)cc4)n3)no2)cc1OC	4.11µM*	-28.4%	-0.2%	24.7%
Cc1cc(Nc2ccccc2)n(-c2nc3ccccc3[nH]2)n1	16.4µM*	-8.0%	10.1%	-1.3%
Cn1c(=O)c2c(nc(Sc3ncccn3)n2Cc2ccc(Cl)cc2)n(C)c1=O	14.6µM*	4.8%	0.7%	3.1%
COc1ccc(CCN2C(=O)c3[nH]nc(-c4ccccc4O)c3C2c2ccccc2)cc1 (stereo not drawn)	-24.7%	-14.0%	-2.3%	0.3%
CC(C)(C)OC(=O)NCCCCCc1cn([C@@H](CO)C(=O)NCCCCCCCCCCC(=O)N2CCN(C(=O)OC(C)(C)C)CC2)nn1	7.31µM*	?	-3.3%	1.4%
Cc1ccc(S(=O)(=O)N2CCCN(c3nc(-c4cccs4)nc4ccccc34)CC2)cc1	-19.4%	-12.0%	/	?
SMILES	Nrf2 inh	A549 tox	Nrf2 activator	Pin1 inh
C[n+]1ccccc1/C=C1\Sc2ccccc2N1CCO	16.4µM*	-19.8%	4.2%	3.7%
CC(CCc1ccccc1)NC(=O)CNC(=S)N(Cc1cccs1)C1CCCC1 (stereo not drawn)	14.6µM*	?	3.7%	3.5%
C=CCc1cccc(C=Nc2cc(Br)ccc2O)c1O	?	-16.6%	6.31µM*	-0.9%
CCC(C)Oc1ccc(C(=O)Nc2ccc(CN3CCOCC3)cc2)cc1 (stereo not drawn)	23.1µM*	-19.7%	0.2%	-11.6%
Cc1ccccc1NC(=S)NCCSc1ccc(Cl)cc1	23.1µM*	-21.3%	-0.6%	-1.0%
COc1ccccc1C(=O)NCC(=O)N=Nc1c(O)n(C(C)C)c2ccccc12	23.1µM*	-15.2%	-0.4%	4.7%
CCC(C(=O)NCCC(C)C)n1ccc2cc(S(=O)(=O)N3CCCCC3)ccc21 (stereo not drawn)	13µM*	-18.9%	0.4%	-0.8%
Cc1ccccc1C(=O)N(Cc1nc(-c2ccc(Cl)cc2)no1)C(C)C	?	-5.5%	-0.4%	7.4%
CC(=O)N1CCN(c2nc(-c3ccc(Br)cc3)cs2)CC1	/	/	/	-5.8%
Cc1ccc(NS(=O)(=O)c2ccc(-c3ccccc3)cc2)cc1C	?	10.6%	/	-11.8%
N#Cc1ccccc1NC(=O)COC(=O)c1cccs1	?	1.8%	21.4%	5.4%
O=C(CSc1nc(-c2ccco2)nc2cc(=O)[nH]n12)Nc1ccccc1Cl	0.0%	17.6%	14.1µM*	0.0%
CC(C)N(Cc1nccn1C)C(=O)c1cc(COc2ccc3ncccc3c2)on1	13µM*	-11.5%	0.1%	9.6%
COc1cc(/C=N/NC(=O)c2ccc(-c3ccccc3)cc2)cc(OC)c1OC	?	0.7%	4.6%	-0.3%
COc1cccc(NS(=O)(=O)c2ccc3c(c2)[C@H]2C=CC[C@H]2[C@@H](c2ccccc2Cl)N3)c1	20.6µM*	-19.3%	-1.9%	19.8%
COc1cc(-c2cc(N)n(S(=O)(=O)c3ccc(F)cc3)n2)cc(OC)c1OC	?	1.3%	13.1%	-6.4%
COc1ccccc1NC(=O)c1ccc(-n2ccnc2)c([N+](=O)[O-])c1	?	3.8%	-0.5%	-6.3%
Cn1ncc2c(O/N=C(\N)c3ccc(C(F)(F)F)cc3)ncnc21	18.4µM*	?	-3.6%	3.5%
COc1ccc(S(=O)(=O)c2cnc3ccccc3n2)cc1	-3.0%	-3.1%	17.8µM*	2.9%
Nc1[nH]n2c(=O)c3c(nc2c1N=Nc1ccccc1)CCCC3	/	13µM*	0.4%	-0.5%
CCN(CC)S(=O)(=O)c1cc(NC(=O)C2CCN(c3ncnc4sc(C)c(C)c34)CC2)ccc1Cl	11.6µM*	?	2.9%	8.7%
CCOc1ccccc1NC(=O)C1CCN(S(=O)(=O)Cc2ccccc2)CC1	23.1µM*	-1.1%	-0.2%	-0.6%
O=C(Nc1ccccc1)c1ccc(CN2CCc3ccccc3C2)cc1	23.8%	0.8%	8.3%	-4.2%
COc1ccccc1CCNC(=O)CCSc1nc(-c2ccco2)cc(C(F)(F)F)n1	18.4µM*	-19.5%	-0.7%	7.9%
CCc1ccc(NC(=O)c2ccc(CNS(=O)(=O)c3ccc4c(c3)C(C)(C)C(=O)N4C)cc2)cc1	26.8%	-12.6%	6.1%	-3.5%
